Screens as filed in PubChem BioAssay.
Sampled rows, rich in hits. Any-hit rate of the full collection: about 19%.
TDP1 block = qHTS Assay for Inhibitors of Tyrosyl-DNA Phosphodiesterase (TDP1). recombinant TDP1, AlphaScreen DNA substrate cleavage. Tyrosyl-DNA phosphodiesterase 1 (Homo sapiens), Q9NUW8. AID 485290, 2010. actives 0.28% (n = 350,000). Potency, µM (highest dose often 130 µM), for the others: top-dose activity change, negative = inhibition, actives largely listed as inhibitors; further: potency means the concentration at half of the fitted maximal effect; nearly all actives have a fitted effect of over 40% in size
Target sequence (Q9NUW8 whole entry, looked up): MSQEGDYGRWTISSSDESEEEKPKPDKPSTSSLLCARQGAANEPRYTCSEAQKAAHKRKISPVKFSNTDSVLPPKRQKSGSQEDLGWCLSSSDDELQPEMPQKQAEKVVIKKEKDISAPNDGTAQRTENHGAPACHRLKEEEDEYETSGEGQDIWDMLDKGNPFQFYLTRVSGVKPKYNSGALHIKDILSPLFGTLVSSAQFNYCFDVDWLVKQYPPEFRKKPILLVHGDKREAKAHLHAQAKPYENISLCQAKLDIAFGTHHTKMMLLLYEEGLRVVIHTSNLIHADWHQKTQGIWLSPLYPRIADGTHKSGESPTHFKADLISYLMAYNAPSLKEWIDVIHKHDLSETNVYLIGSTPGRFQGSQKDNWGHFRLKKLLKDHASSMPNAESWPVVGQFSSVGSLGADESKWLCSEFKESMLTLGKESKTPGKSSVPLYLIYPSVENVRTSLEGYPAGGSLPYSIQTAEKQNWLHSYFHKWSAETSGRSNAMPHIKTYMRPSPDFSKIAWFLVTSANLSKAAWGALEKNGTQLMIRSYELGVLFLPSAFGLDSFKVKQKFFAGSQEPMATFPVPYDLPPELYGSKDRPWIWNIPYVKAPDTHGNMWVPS
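Here, a 5' biotin and 3' phosphotyrosine-FITC DNA oligonucleotide reports Tdp1 activity: intact substrate bridges AlphaScreen beads, while cleavage leaves a 3' phosphate and drops signal. All incubations at room temperature.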
DT40 TDP1 CPT = qHTS for Inhibitors of human tyrosyl-DNA phosphodiesterase 1 (TDP1): qHTS in cells in presence of CPT. chicken DT40 Tdp1-/-;hTDP1 cells + 20 nM CPT, ATP luminescence, 48 h. Potency, µM (top dose mostly 46.2 µM), for the others: at the top dose activity change, negative = growth inhibition, hits mostly inhibitors. actives 12% (n = 420,000); further: potency means the concentration at half of the fitted maximal effect; nearly all actives have a fitted effect of over 55% in size
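Cell growth measured by CellTiter-Glo luminescence after a minimum 48 h, 37 C compound exposure with 20 nM CPT in Tdp1-knockout DT40 cells stably expressing hTDP1, seeded 400/well; qHTS titration format.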
DT40 TDP1 no CPT = qHTS for Inhibitors of human tyrosyl-DNA phosphodiesterase 1 (TDP1): qHTS in cells in absence of CPT | DT40 Tdp1-/- hTDP1 cells, no CPT, ATP luminescence, 48 h | actives 15% (n = 420,000) | Potency, µM (top dose mostly 46.2 µM), without a hit: top-dose activity change, negative = growth inhibition, hits mostly inhibitors; further: potency means the concentration at half of the fitted maximal effect; nearly all actives have a fitted effect of over 55% in size
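Seeded 400 DT40-hTDP1 cells/well (vehicle DMSO, no 20 nM CPT); pinned compounds; ≥48 hr at 37 °C; CellTiter-Glo luminescence as viability measure.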
Giardia kill = Small Molecules that selectively kill Giardia lamblia: qHTS | Giardia lamblia trophozoite viability | activity change, % at 7.66 µM, hits read low | actives 0.15% (n = 340,000); in the data active means activity change below about -80%; inconclusive means between about -30% and that limit;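 further: parasites exposed to compound for two days anaerobically before the ATP read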
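Trophozoites 100 cells/well + cpd; 48 hrs, 37 deg C, anaerobic. ATPLite 1-Step added, 15-30 min RT, luminescence read (ATP-based viability).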
IL-1B inflam inh = qHTS for Inhibitors of Inflammasome Signaling: IL-1-beta AlphaLISA Primary Screen; THP-1 LPS/ATP IL-1B secretion, AlphaLISA, 16 h; stronger effect = lower value; activity change, % at 57.5 µM; actives 4.7% (n = 360,000); in the data active means activity change below about -50%; inconclusive means mostly about -30% to -49%
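Secreted IL-1B measured by AlphaLISA bead assay after 16 h compound exposure of THP-1 cells; compounds (final up to 57.5 uM) added 1 h before LPS (250 ng/mL) and ATP (1.25 mM) stimulation; lower signal means less secretion.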
ELG1 DNA repair = qHTS screen for small molecules that inhibit ELG1-dependent DNA repair in human embryonic kidney (HEK293T) cells expressing luciferase-tagged ELG1. actives 2.3% (n = 330,000). Potency, µM (doses to about 46.1 µM), inactives show at the highest dose activity change, negative = inhibition, most hits filed as inhibitors. HEK293T ELG1-luciferase reporter, luminescence, 16 h; DNA damage induced by 5-fluorouridine. AID 504467, 2011; further: potency means the concentration at half of the fitted maximal effect; nearly all actives have a fitted effect of over 55% in size
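Cells (2,000 per well) received 5-fluorouridine plus test compound or DMSO and were incubated 16 hr at 37 °C, 5% CO2. Luciferase activity was read by luminescence 30 min after ONE-Glo addition; signal suppression marked inhibition of damage-induced ELG1 function.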
An asterisk follows results filed as active; [ ] = another dose, or the depositor's remark. Unless noted, the call rests on the fitted dose curve; in most records, active means well fitted curve in the direction sought with a large enough effect; inconclusive means small, poorly fitted or top-dose-only effect, or another doubt; inactive means no such curve, though single readings can be large; an effect the other way counts as inactive or inconclusive. On the % scale 0 is the no-effect control and ±100 the full control effect.

`O=C(C[C@H]1C[C@H](C(=O)N2CCOCC2)[C@@]2(CCC3CCCC3)c3[nH]c4ccc(Cl)cc4c3CCN2C1=O)NCCN1CCOCC1` gave TDP1 block 0.3%[56.1 µM], DT40 TDP1 CPT inconclusive, DT40 TDP1 no CPT inconclusive, Giardia kill 5.6, IL-1B inflam inh -1.6 and ELG1 DNA repair 4.6%.
Screening COc1ccc(CNC(=O)c2nc(SC(C)C)ncc2Cl)cc1 returned TDP1 block 0.0%, DT40 TDP1 CPT 29.1µM* and DT40 TDP1 no CPT 23.1µM*.
COc1ccc(/C=c2\sc3nc(-c4ccccc4)c(-c4ccccc4)n3c2=O)cc1OC was read as TDP1 block 2.0%, DT40 TDP1 CPT inconclusive, DT40 TDP1 no CPT 16.4µM*, Giardia kill 5.3, IL-1B inflam inh -8.6 and ELG1 DNA repair 10.7%.
CCN(CC(=O)Nc1ccc(NC(C)=O)cc1)C(=O)c1ccc(N(C)S(=O)(=O)c2ccc(C)cc2)cc1 was read as DT40 TDP1 CPT 25.9µM*, DT40 TDP1 no CPT inconclusive, Giardia kill 0.7 and IL-1B inflam inh 9.1.
For CC(C)CO/N=C1/C[C@@H](O)[C@@H](O)[C@@H]2[C@@H]3C(=O)N(C(C)(C)C)C(=O)[C@H]3CC[C@H]12 the results were TDP1 block 9.0%[21 µM].
`COc1ccc(-c2cc(C(F)(F)F)nc(S(=O)(=O)CCCC(=O)Nc3cccc(O)c3)n2)cc1OC` gave TDP1 block 2.7%, DT40 TDP1 CPT 3.66µM*, DT40 TDP1 no CPT 4.11µM*, Giardia kill -4.7, IL-1B inflam inh -145.7* and ELG1 DNA repair inconclusive.
Screening CC1CCCCC1NC(=O)C1CCC(CNS(=O)(=O)c2cccc3cccnc23)CC1 (stereo not given) returned TDP1 block 1.3%, DT40 TDP1 CPT inconclusive, DT40 TDP1 no CPT inconclusive, Giardia kill -2.6, IL-1B inflam inh 35.0 and ELG1 DNA repair -8.0%.
For Cc1cc(C(=O)Nc2cccc(C)c2C)c2c(C)nn(-c3cccc(F)c3)c2n1 the results were TDP1 block 0.0%, DT40 TDP1 CPT -2.2% and DT40 TDP1 no CPT -21.4%.
For CC1(C)CC2CC(C)(CN2c2ncnc3ccccc23)C1 (stereo not given) the results were TDP1 block 1.1%, DT40 TDP1 CPT 8.2µM*, DT40 TDP1 no CPT 9.2µM*, Giardia kill 2.6, IL-1B inflam inh -82.4* and ELG1 DNA repair inconclusive.
`CCn1nc(C)cc1C(=O)N1CCCC(C(=O)c2ccc(Oc3ccccc3)cc2)C1` (stereo not given) gave TDP1 block 5.1%, DT40 TDP1 CPT inconclusive, DT40 TDP1 no CPT inconclusive, Giardia kill -21.7, IL-1B inflam inh -4.8 and ELG1 DNA repair inconclusive.
Screening CCCCc1cc(=O)oc2cc(O)cc(O)c12 returned TDP1 block -2.7%, DT40 TDP1 CPT 2.7%, DT40 TDP1 no CPT 9.2µM*, Giardia kill -6.9, IL-1B inflam inh 36.1 and ELG1 DNA repair -13.0%.
For O=C(Nc1cccc(S(=O)(=O)N2CCOCC2)c1)c1ccc(Cl)c([N+](=O)[O-])c1 the results were TDP1 block -22.6%, DT40 TDP1 CPT inconclusive, DT40 TDP1 no CPT inconclusive, Giardia kill 1.7, IL-1B inflam inh -98.7* and ELG1 DNA repair 5.8%.
